Assay results from the supplement of paper PMC12067093, “Discovery and optimisation of a covalent ligand for TRIM25 and its application to targeted protein ubiquitination” (Chemical Science, 2025).
Of roughly 21,000 targets only a part is listed; those with the largest changes were picked by preference.
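Also: competitive profiling in live THP-1 cells: cysteine peptides tagged with an iodoacetamide desthiobiotin (IA-DTB) probe, intensity after compound treatment relative to DMSO-treated cells.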

UniProt P10599, sequence (P10599 whole entry, looked up): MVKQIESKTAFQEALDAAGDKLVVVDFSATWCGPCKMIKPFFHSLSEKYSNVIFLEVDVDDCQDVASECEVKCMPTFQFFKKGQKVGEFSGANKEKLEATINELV
UniProt Q96Q05, sequence (Q96Q05 whole entry, looked up): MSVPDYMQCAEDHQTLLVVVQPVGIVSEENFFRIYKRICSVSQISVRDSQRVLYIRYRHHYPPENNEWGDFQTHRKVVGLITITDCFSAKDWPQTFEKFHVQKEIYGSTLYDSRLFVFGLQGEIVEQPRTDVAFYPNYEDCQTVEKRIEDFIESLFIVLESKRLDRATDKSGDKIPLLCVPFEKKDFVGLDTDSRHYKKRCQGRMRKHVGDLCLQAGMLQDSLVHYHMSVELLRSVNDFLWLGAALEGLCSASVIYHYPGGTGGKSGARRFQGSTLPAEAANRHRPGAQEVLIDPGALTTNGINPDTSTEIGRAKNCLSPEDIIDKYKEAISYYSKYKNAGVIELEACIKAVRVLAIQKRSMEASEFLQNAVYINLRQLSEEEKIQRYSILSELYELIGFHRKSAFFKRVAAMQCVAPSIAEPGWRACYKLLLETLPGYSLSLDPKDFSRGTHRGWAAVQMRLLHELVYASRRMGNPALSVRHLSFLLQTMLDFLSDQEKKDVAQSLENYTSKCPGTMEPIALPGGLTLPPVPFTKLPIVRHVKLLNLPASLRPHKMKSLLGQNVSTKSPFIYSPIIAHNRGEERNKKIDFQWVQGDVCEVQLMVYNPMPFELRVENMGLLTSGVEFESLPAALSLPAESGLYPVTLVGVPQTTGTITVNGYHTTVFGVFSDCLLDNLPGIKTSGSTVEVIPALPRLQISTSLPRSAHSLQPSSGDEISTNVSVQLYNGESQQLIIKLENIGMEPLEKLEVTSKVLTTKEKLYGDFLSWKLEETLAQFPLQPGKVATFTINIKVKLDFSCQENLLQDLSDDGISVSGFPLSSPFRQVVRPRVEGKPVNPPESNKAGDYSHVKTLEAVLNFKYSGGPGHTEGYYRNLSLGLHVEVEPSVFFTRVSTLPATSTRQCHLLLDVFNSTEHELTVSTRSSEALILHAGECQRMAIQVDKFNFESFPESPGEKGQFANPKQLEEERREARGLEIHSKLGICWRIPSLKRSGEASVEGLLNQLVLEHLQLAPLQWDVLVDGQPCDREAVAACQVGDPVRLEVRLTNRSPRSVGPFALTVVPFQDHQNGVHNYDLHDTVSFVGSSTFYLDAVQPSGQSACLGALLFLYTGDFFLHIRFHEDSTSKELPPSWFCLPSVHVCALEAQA
UniProt P10746, sequence (P10746 whole entry, looked up): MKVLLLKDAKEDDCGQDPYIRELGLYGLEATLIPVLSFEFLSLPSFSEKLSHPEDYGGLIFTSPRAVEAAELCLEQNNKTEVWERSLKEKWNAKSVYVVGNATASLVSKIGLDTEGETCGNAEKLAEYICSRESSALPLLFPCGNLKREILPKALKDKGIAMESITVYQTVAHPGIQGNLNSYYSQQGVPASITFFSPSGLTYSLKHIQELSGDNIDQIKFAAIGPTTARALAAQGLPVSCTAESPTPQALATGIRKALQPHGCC
UniProt O15042, sequence (O15042 whole entry, looked up): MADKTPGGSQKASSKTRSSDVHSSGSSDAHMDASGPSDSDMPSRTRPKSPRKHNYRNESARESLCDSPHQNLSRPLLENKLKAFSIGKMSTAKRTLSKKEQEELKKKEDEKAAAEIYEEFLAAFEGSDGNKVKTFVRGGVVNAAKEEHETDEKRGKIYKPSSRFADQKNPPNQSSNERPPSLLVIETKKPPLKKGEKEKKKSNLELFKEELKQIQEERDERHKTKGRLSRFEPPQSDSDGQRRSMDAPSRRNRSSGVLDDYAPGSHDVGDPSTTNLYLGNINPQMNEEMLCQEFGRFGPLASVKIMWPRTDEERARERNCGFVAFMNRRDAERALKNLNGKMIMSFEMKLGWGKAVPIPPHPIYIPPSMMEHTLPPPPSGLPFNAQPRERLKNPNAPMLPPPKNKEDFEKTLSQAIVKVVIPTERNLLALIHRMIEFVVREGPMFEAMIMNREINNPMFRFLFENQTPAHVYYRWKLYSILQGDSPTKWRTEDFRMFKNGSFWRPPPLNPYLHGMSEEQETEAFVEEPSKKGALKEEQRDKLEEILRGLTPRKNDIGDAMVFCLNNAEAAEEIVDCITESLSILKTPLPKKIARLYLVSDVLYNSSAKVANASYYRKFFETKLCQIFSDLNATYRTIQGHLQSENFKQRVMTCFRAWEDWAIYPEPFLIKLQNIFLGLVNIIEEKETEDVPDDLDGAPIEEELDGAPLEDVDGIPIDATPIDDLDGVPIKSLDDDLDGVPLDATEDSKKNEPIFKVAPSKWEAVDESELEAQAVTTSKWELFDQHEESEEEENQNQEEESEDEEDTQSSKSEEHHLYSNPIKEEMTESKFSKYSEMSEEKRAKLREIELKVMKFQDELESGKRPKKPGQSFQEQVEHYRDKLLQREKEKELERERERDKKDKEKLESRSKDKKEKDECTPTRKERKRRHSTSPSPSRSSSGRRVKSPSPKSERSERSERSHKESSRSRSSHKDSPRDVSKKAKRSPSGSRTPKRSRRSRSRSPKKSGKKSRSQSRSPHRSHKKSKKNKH
UniProt Q9BZX2, sequence (Q9BZX2 whole entry, looked up): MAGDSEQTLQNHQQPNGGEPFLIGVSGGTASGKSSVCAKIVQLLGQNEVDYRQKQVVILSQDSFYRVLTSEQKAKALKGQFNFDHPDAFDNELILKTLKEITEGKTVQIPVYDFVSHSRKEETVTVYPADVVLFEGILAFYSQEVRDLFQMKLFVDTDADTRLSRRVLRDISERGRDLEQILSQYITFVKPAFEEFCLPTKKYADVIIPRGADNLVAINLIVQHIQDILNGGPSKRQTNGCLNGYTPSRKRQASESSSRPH
UniProt Q86UV5, sequence (Q86UV5 whole entry, looked up): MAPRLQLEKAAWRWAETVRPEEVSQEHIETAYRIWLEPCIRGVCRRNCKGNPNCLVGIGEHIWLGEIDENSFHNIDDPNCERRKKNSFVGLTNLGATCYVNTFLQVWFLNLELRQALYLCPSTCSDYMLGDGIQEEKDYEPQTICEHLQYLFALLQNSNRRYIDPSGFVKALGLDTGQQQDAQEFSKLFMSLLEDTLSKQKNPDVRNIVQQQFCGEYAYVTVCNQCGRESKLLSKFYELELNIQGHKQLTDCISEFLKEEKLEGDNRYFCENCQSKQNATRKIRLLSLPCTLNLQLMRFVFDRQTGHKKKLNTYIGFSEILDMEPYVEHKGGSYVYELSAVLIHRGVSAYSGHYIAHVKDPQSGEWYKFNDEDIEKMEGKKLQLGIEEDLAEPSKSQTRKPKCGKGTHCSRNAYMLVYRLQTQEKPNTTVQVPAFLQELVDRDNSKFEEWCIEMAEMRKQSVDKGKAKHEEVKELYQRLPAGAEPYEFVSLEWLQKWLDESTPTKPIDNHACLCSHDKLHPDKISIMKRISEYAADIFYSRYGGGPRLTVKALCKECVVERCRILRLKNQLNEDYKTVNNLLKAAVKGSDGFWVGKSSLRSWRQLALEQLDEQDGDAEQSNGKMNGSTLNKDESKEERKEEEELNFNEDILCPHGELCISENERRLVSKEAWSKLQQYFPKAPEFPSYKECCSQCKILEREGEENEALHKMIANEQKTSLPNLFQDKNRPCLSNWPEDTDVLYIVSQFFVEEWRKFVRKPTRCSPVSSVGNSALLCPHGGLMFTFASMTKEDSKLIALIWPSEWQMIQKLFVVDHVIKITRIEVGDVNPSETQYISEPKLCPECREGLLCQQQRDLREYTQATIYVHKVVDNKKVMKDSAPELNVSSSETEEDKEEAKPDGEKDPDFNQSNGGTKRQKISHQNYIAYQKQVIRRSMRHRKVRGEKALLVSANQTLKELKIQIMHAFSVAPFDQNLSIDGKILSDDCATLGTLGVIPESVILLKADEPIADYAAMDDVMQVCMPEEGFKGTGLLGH
UniProt Q9NPD8, sequence (Q9NPD8 whole entry, looked up): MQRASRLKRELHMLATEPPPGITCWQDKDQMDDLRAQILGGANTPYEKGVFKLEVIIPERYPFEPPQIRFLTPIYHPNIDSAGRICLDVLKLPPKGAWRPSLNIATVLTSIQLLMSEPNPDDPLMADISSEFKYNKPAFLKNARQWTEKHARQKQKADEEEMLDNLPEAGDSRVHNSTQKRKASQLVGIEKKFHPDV
UniProt Q8N584, sequence (Q8N584 whole entry, looked up): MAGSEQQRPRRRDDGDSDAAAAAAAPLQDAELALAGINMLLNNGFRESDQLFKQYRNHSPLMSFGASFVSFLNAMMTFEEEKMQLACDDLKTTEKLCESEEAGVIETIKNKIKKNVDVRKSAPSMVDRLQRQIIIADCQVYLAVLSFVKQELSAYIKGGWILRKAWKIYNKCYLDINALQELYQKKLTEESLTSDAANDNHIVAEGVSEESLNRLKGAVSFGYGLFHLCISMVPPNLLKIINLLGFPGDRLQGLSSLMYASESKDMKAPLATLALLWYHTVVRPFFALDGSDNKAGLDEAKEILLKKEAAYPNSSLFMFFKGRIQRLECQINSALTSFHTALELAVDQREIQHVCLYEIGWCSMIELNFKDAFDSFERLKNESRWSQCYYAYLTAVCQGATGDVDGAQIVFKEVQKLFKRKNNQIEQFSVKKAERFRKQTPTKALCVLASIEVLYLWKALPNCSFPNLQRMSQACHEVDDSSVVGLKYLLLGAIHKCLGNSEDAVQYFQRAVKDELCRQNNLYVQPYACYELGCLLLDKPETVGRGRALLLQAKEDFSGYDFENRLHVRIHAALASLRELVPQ
UniProt Q99757, sequence (Q99757 whole entry, looked up): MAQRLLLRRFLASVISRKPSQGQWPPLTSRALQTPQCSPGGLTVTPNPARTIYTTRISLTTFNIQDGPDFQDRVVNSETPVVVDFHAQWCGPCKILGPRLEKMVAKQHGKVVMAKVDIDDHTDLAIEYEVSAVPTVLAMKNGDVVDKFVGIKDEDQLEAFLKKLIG

What follows are targets tested with Cc1cc(ccc1-c1ccccc1)C(=O)N1CCCN(CC1)C(=O)CCl [compound 10] (assay: probe-labelled cysteine peptide fold change vs DMSO (competition) (log2 fold change); higher = less target engagement (more negative = stronger competition)). Details: 10 µM; THP-1; incubation time: 4 h.
“TRRAP_Q9Y4A5_2513_STPIGTSCQGAMLPSITNVINLADSHDR (UniProt Q9Y4A5)” was tested, and the “probe-labelled cysteine peptide fold change” value was 0.223. “UROS_P10746_143_ESSALPLLFPCGNLKR (UniProt P10746)” was tested, and the “probe-labelled cysteine peptide fold change” value was -0.128. With “USP48_Q86UV5_512+514_WLDESTPTKPIDNHACLCSHDK (UniProt Q86UV5)” the “probe-labelled cysteine peptide fold change” value was -0.0825. For “TSTA3_Q13630_116_VVSCLSTCIFPDK (UniProt Q13630)”, the “probe-labelled cysteine peptide fold change” value was -0.0711. With “USP9Y_O00507_674_DGQLWLCAPQAK (UniProt O00507)” the “probe-labelled cysteine peptide fold change” value was -0.00329. With “UBE2T_Q9NPD8_24_ELHMLATEPPPGITCWQDK (UniProt Q9NPD8)” the “probe-labelled cysteine peptide fold change” value was -0.209. For “TRIP6_Q15654_339+342_CATCSQPILDR (UniProt Q15654)”, the “probe-labelled cysteine peptide fold change” value was 0.045. In the case of “UCK2_Q9BZX2_197_PAFEEFCLPTK (UniProt Q9BZX2)”, the “probe-labelled cysteine peptide fold change” value is reported as -0.0609. With “TRAP1_Q12931_527_KDTEVLFCFEQFDELTLLHLR (UniProt Q12931)” the “probe-labelled cysteine peptide fold change” value was 0.143. “TXN_P10599_32_LVVVDFSATWCGPCK (UniProt P10599)” was tested, and the “probe-labelled cysteine peptide fold change” value was -0.415. “TXN2_Q99757_93_VVNSETPVVVDFHAQWCGPCK (UniProt Q99757)” was tested, and the “probe-labelled cysteine peptide fold change” value was -1.34. In the case of “TTC39C_Q8N584_517_AVKDELCR (UniProt Q8N584)”, the “probe-labelled cysteine peptide fold change” value is reported as -0.00819. In the case of “TRRAP_Q9Y4A5_3535_IYPYLVMNDACLTESR (UniProt Q9Y4A5)”, the “probe-labelled cysteine peptide fold change” value is reported as -0.136. With “UBR4_Q5T4S7_2619_QLEGDCCSFITQLVNHFWK (UniProt Q5T4S7)” the “probe-labelled cysteine peptide fold change” value was -0.0425. For “TRAPPC9_Q96Q05_317_NCLSPEDIIDK (UniProt Q96Q05)”, the “probe-labelled cysteine peptide fold change” value was 0.12. With “U2SURP_O15042_918_EKDECTPTRK (UniProt O15042)” the “probe-labelled cysteine peptide fold change” value was -0.0489.
